From PubChem BioAssay
HT1080-NT tox: kills 2HG-producing HT-1080-NT fibrosarcoma cells; Potency, µM (top dose mostly 46.1 µM), without a hit: top-dose activity, negative = less viability, most hits filed as cytotoxic; AID 686970; actives 1.6% (n = 360,000); HT-1080-NT fibrosarcoma viability, CellTiter-Glo ATP luminescence, 48 h;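 also: NT is the 2HG producing partner of a matched IDH1 knockdown line; 0% = DMSO-treated cells and -100% = media-only wells without cells; nearly all actives have a fitted effect of over 55% in size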
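Fibrosarcoma NT cells, 750 per well in 5% FBS RPMI, were exposed to compound for 48 hours. Viability: CellTiter-Glo luminescence.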
KB-V1 MDR tox: KB-V1 MDR subline cytotoxicity. Potency, µM (highest dose often 46.1 µM), actives largely listed as cytotoxic. actives 3.4% (n = 400,000). KB-V1 MDR cells viability, CellTiter-Glo, 72 h; also: % is scaled to controls: 0 for no effect and ±100 for the full control effect; nearly all actives have a fitted effect of over 60% in size
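KB-V1, DMEM (no phenol red) + 10% FBS; cpd pin-transferred, titration series; 72 h, 37 degrees C; CellTiter-Glo, luminescence. Data normalized, curve-fit.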
KB-3-1 tox: KB-3-1 parental cell cytotoxicity | KB-3-1 viability, CellTiter-Glo ATP luminescence, 72 h | Potency, µM (titrated, usually from 46.1 µM), hits mostly cytotoxic | actives 1.4% (n = 400,000) | AID 1347075; also: % is scaled to controls: 0 for no effect and ±100 for the full control effect; nearly all actives have a fitted effect of over 60% in size
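Parental KB-3-1 adenocarcinoma cells in phenol-red-free DMEM with 10% FBS were pin-treated with compounds at several concentrations, incubated 72 h at 37 °C, and viability read by CellTiter-Glo luminescence; concentration-effect curves were fitted after normalization.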
HT1080 IDH1KD tx: kills HT-1080 cells with IDH1 knockdown | HT-1080 IDH1 knockdown viability, ATP luminescence, 48 h | Potency, µM (highest dose often 46.1 µM), for inactives: top-dose activity, negative = toxicity, hits mostly cytotoxic | AID 686971 | actives 2% (n = 360,000);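 also: 0% = DMSO wells and -100% = cell-free medium wells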
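Using the IDH1-knockdown HT-1080 line run in the same batch and compound series as the NT line, viability after 48 h at 37 °C was determined by CellTiter-Glo luminescence and expressed as % activity.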
ATXN2 expr inh: inhibitors of ATXN2 expression. HEK-293 ATXN2-luciferase reporter, luminescence, 24 h. AID 1745845. Potency, µM (doses to about 57 µM), inactives show at the top dose activity change, negative = inhibition, hits mostly inhibitors. actives 0.72% (n = 360,000); also: % is scaled to controls: 0 for no effect and ±100 for the full control effect; nearly all actives have a fitted effect of over 55% in size
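qHTS (up to 57 uM final) was run with 24 h compound exposure of reporter cells at 37 °C. Each well was multiplexed: SteadyGlo luminescence measured ATXN2-luciferase expression after a fluorogenic Gly-Phe-AFC viability readout (25 uM final).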
ATXN viability: cell viability loss in ATXN counter-screen | actives 0.49% (n = 400,000) | Potency, µM (top dose mostly 56.7 µM), actives largely listed as cytotoxic | S2 cells (HEK-293 line with an ATXN2-luciferase reporter) viability, CellTiter-Fluor protease fluorescence, 24 h | AID 651635; also: nearly all actives have a fitted effect of over 40% in size
* hit, by the source's call; i = inactive; ? = inconclusive; / = no result shown; ! = not confirmed by another sample; [ ] = another dose, or the depositor's remark. Hits are enriched below; roughly 6.2% of the tested compounds scored in any of these assays. Calls follow the shape of the dose curve; as a rule, active = well fitted curve in the direction sought with a large enough effect; inconclusive = small, poorly fitted or top-dose-only effect, or another doubt; inactive = no such curve, though single readings can be large; an effect the other way counts as inactive or inconclusive. Potency is read from the fitted curve at half-maximal effect.

SMILES | HT1080-NT tox | KB-V1 MDR tox | KB-3-1 tox | HT1080 IDH1KD tx | ATXN2 expr inh | ATXN viability
COc1cc(/C=N/Nc2nc(C)nc3c2cnn3-c2ccccc2)ccc1O | ? | 8.2µM* | ? | ? | -7%[11.3 µM] | i
CC(C)c1ccc(-n2c(-c3ccccc3)c[n+]3c2CCc2ccccc2-3)cc1 | 8.2µM* | i | 2.6µM* | 7.3µM* | ? | ?
CCOc1ccc(C(=O)c2cn(CC(=O)Nc3ccc(F)cc3)c3cc4c(cc3c2=O)OCCO4)cc1 | / | ? | i | / | -7% | i
CN1CCN(Cc2nnc(-c3ccccc3)o2)CC1 | 9% | i | i | 12% | / | i
COc1ccc(-c2nc(C(N)=O)c3c(n2)n(-c2ccccc2OC)c(=O)n3C)c(OC)c1 | / | i | i | / | -1% | ?
CCOC(=O)c1c(C)[nH]c(C(=O)COC(=O)C2(C)CC2(Cl)Cl)c1C (stereo not drawn) | 13% | 13µM* | i | ? | 30% | i
O=[N+]([O-])c1cc(Cl)cc(/C=N\Nc2ccccn2)c1O | ? | i | ? | ? | 7.1µM* | ?
COc1ccc(Cn2c(C(=O)O)c(CNCCc3cccs3)c3ccc(C)cc32)cc1 | / | i | i | / | ? | 32µM*
COc1ccc(C(=O)Nc2ccc3c(c2)C(=O)c2ccccc2C3=O)cc1OC | -3% | i | i | 12% | 8% | i
CCOc1cccc(-c2nnc3sc(-c4cccs4)nn23)c1 | -3% | 5.2µM* | i | 8% | -19% | i
CCc1ccc(C(=O)C[n+]2cccc3cc(OC)ccc32)cc1 | -17% | i | 13µM* | -16% | ? | ?
CCn1c(SCC(=O)Nc2cc(C)on2)nc2sc3c(c2c1=O)CCCC3 | 10µM* | i | i | ? | ? | /
O=C(CCl)N1N=C(c2ccco2)CC1c1cccs1 (stereo not drawn) | ? | 23µM* | ? | 23µM* | ? | /
C[C@@H]1CN([C@H](C)CO)C(=O)CCCn2cc(nn2)CO[C@H]1CN(C)C(=O)Nc1ccccc1F | 13% | i | i | 7% | -1% | i
Cc1cccc2c(N3CCCC3)nc(CNS(=O)(=O)c3ccccc3Cl)nc12 | / | / | / | / | / | i
O=C1CCCC[C@@H](O)[C@H](O)C[C@H](c2ccccc2)O1 | 8% | i | i | 3% | 3% | i
Cc1ccc(Cl)cc1NC(=O)C1CCCN(S(=O)(=O)c2cccc3cccnc23)C1 (stereo not drawn) | / | i | i | / | -17% | ?
COC(=O)C1=C(C)NC(C)=C(C(=O)OCCN(C)Cc2ccccc2)C1c1cccc([N+](=O)[O-])c1 (stereo not drawn) | -28% | 18µM* | i | ? | ? | 22µM*
COC(=O)C[C@H]1C=C[C@H](NC(=O)Nc2ccccc2)[C@@H](CO)O1 | -3% | i | i | 15% | / | /
CC1CCC(C(C)C)C(OC(=O)CSc2nccc(=O)[nH]2)C1 (stereo not drawn) | 4% | i | i | 4% | 4% | i
COc1cc(=O)n2c(c1C(=O)NCc1ccco1)CCN(C(=O)c1cccnc1SC)CC2 | / | / | / | / | / | i
O=S(=O)(CC(CN1CCCCC1)N1CCCCC1)c1ccc2ccccc2c1 (stereo not drawn) | ? | ? | 6.5µM* | ? | -20% | i
O=C(Nc1ccccc1)N1CCn2c1nc1ccccc12 | -13% | i | i | -13% | 18% | i
O=C(CCNC(=O)c1ccc(Cl)cc1)NNC(=O)c1ccc(F)cc1 | 6% | i | i | 4% | 6% | i
O=C(COc1cccc2cccnc12)N/N=C/c1ccccc1O | -15% | 12µM* | ? | -29% | -39% | i
SMILES | HT1080-NT tox | KB-V1 MDR tox | KB-3-1 tox | HT1080 IDH1KD tx | ATXN2 expr inh | ATXN viability
CC(=O)N1CCc2cc(S(=O)(=O)NC(CC(C)C)C(=O)Nc3cc(C)cc(C)c3)ccc21 (stereo not drawn) | / | i | i | / | 10% | i
Clc1ccc(C2=Nn3c(nnc3-c3n[nH]c4c3CCC4)SC2)cc1 | 5.8µM* | 3.7µM* | 3.7µM* | 5.8µM* | -5% | ?
COc1ccc(-n2c(C)c([N+](=O)[O-])c3ccc(O)cc32)cc1 | / | / | / | / | 37% | /
C=CCn1cnc2c(c1=O)c1nc3ccccc3nc1n2/N=C/c1cccc(OC)c1OC | 16% | 23µM* | i | ? | -18% | ?
COc1ccc(S(=O)(=O)N2CCCCC2)cc1NC(=O)Cc1ccc(Br)cc1 | -7% | i | i | -7% | 1% | i
Cc1ccc(CCNC(=O)c2ccc(CS(=O)(=O)Cc3ccccc3F)o2)cc1 | -7% | 5.8µM*! | i | -5% | -13% | ?
COc1ccc(CN2C(=O)CSCC2(C)C(=O)NCc2ccccc2)cc1 (stereo not drawn) | 7% | i | i | 0% | / | /
Cc1cccc(C(=O)NC(=O)Nc2ccc(-c3cc(C(F)(F)F)nn3-c3ccccc3)cc2)c1 | / | i | i | / | -8% | i
CC1CCN(C(=O)c2ccc3c(c2)N(Cc2ccccc2F)C(=O)c2ccccc2S3(=O)=O)CC1 | / | i | i | / | -5% | i
CN1CCN(CC(O)COc2ccccc2)CC1 (stereo not drawn) | 15% | i | i | 10% | 7% | i
Cc1noc(C)c1C(=O)Nc1sc2c(c1C(N)=O)CCCCC2 | -19% | 21µM* | i | -4% | 0% | i
CCNc1ccc(Br)cc(C(=O)/C=C/c2ccc(Cl)cc2)c1=O | ? | 18µM* | 16µM* | ? | 22µM* | /
CCOc1ccc(C(=O)Nc2cnn(Cc3ccc(Cl)c(Cl)c3)c2)cc1 | ? | 2.6µM* | ? | ? | ? | i
COc1ccc(-c2noc(CN(C(=O)C(C)(C)C)C(C)C)n2)cc1 | 8% | 21µM* | i | 9% | 20% | i
COc1ccc(S(=O)(=O)N(C)c2ccc(C(=O)NCc3ccccn3)cc2)cc1 | -2% | ? | i | 2% | -3% | i
COC(=O)[C@]12CCCCC=C1N(Cc1ccccc1)C(=O)[C@H](CC(=O)N1CCCC1)C2 | 15% | i | i | 5% | 3% | ?
Cc1cc(N)c2ccccc2[n+]1CCCCCCCCCC[n+]1c(C)cc(N)c2ccccc21 | / | / | / | / | / | i
C#CC(C)(CC)OC(=O)c1ccccc1C(=O)O (stereo not drawn) | / | / | / | / | 7% | i
COc1ccc(C[C@H]2CN3C(=NC[C@@H]3Cc3ccccc3)N2CCNC(=O)CCC2CCCCC2)cc1 | ? | 16µM* | ? | ? | ? | 22µM*
